Only some compounds are listed: those with a hit (about 3% of all), similar ones and a draw of the others.
PAFAH2 inh: inhibitors of human PAFAH2; Q99487; recombinant PAFAH2, FP-rhodamine activity probe, fluorescence polarization; inhibition, % at 3.39 µM; hit rate 0.99% among 340,000; AID 492956;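 active = inhibition above the mean over all tested compounds plus 3 SD, cut at about 30% in these data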;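 also: inhibitors block probe labeling of enzyme so polarization drops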
ATG4B inh: ATG4B (human) cysteine protease inhibition. Q9Y4P1. ATG4B cleavage of LC3-PLA2, NBD-HPC fluorescence, 1 h. inhibition, % at 8.33 µM. hit rate 0.51% among 340,000. AID 504462; in the data active = inhibition above about 40%
PAFAH1B2 inh: PAFAH1B2 (human) inhibition | hit rate 1.2% among 340,000 | recombinant PAFAH1B2, FP-rhodamine activity probe, fluorescence polarization | inhibition, % at 3.39 µM | P68402;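 active = inhibition above the mean of all tested compounds plus 3 SD, cut at about 24% in these data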
PAFAH1B3 inh: blocks human PAF acetylhydrolase 1B catalytic subunit 3; inhibition, % at 3.39 µM; recombinant PAFAH1B3, FP-rhodamine probe, fluorescence polarization; hit rate 0.28% among 340,000; AID 492972; Q15102;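 active = inhibition above the screen-wide average of all tested compounds plus 3 SD, cut at about 25% in these data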
DAGLB inh: blocks human DAGLB lipase activity; Q8NCG7; HEK293T DAGLB membrane lysate, EnzChek fluorogenic substrate; inhibition, % at 5.17 µM; hit rate 0.059% among 340,000; AID 504411; in the data active = inhibition above about 34%
pPAFAH inh: inhibitors of human plasma PAF acetylhydrolase (pPAFAH). Q13093. recombinant pPAFAH, FP-rhodamine probe fluorescence polarization. inhibition, % at 3.39 µM. hit rate 1.5% among 330,000;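 active = inhibition above the mean inhibition across the screen plus 3 SD, cut at about 25% in these data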;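 also: inhibitors block binding of the rhodamine activity-based probe so polarization drops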
Target sequence (Q13093 whole entry, looked up): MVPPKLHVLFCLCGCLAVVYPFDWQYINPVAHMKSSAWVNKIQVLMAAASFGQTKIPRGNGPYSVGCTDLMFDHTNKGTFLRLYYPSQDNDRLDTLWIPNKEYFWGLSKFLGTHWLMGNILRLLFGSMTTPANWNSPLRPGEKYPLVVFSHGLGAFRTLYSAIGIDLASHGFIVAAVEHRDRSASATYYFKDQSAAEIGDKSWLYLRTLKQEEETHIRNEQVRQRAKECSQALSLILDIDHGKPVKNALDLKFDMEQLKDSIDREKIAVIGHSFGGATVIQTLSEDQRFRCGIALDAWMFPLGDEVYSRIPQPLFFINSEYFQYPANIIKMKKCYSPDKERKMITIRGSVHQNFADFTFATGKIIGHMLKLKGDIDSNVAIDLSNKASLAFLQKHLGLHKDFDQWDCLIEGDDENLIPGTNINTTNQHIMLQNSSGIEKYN
pPAFAH FP conf: confirmation of human plasma PAF acetylhydrolase (pPAFAH) inhibitors | hit rate 72% among 2,300 | recombinant pPAFAH, FP-Rh probe fluorescence polarization | shares compounds with pPAFAH inh | inhibition, % at 3.39 µM;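 active = mean inhibition of the triplicate above the hit cutoff set for the earlier primary screen, cut at about 25% in these data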
A number is an active result; . = inactive; / = not tested or not shown.

SMILES | PAFAH2 inh | ATG4B inh | PAFAH1B2 inh | PAFAH1B3 inh | DAGLB inh | pPAFAH inh | pPAFAH FP conf
O=C(O)CCC(=O)Nc1ccc(-c2csc(Nc3cccc4ccccc34)n2)cc1 | . | . | . | . | . | . | /
CN(C)C(CNC(=O)c1cc(-c2ccco2)nc2ccccc12)c1ccccc1 (stereo not drawn) | . | . | . | . | . | 61.1 | .
CSc1nnc(C(C)c2ncc(C(F)(F)F)cc2Cl)n1C (stereo not drawn) | . | . | . | . | . | . | /
COC(=O)C1CCN(C(=O)c2cc(-c3ccco3)nc3ccccc23)CC1 | . | . | . | . | . | 45.1 | .
O=C(Cc1cnn(-c2ccccc2)c1)c1ccc(O)c(O)c1O | . | . | . | . | . | 73 | 54
S=c1[nH]nc(-c2ccc(Cl)cc2)n1/N=C/c1ccco1 | . | . | . | . | . | . | /
CCc1cc(=O)oc2cc(C)c(CN3CCCC(C)C3)c(O)c12 (stereo not drawn) | . | . | . | . | . | 52 | .
CCCc1c(C(=O)Nc2ccc(C(F)(F)F)cc2)cnn1-c1ccccc1 | . | . | . | . | . | . | /
CCNc1ccc2noc3c2c1C(=O)c1ccccc1-3 | 114 | . | 114 | 104 | . | 106 | 99
COc1ccc(Nc2nnc(SC(C(=O)Nc3ccc(OC)c(Cl)c3)c3ccccc3)s2)cc1 (stereo not drawn) | . | . | . | . | . | 35 | .
CCNc1ccccc1CP(=O)(c1ccccc1)c1ccccc1O (stereo not drawn) | / | . | / | / | / | 42 | .
CCOc1ccc(-n2c(C)cc(/C=N/Nc3nc(C)cc(=O)[nH]3)c2C)cc1 | . | . | . | . | . | 43 | 85
Cc1ccc(Nc2ccc(N)cc2S(=O)(=O)O)cc1 | . | . | . | . | . | 50 | .
O=C(Nc1ccc(S(=O)(=O)Nc2nccs2)cc1)c1cc(-c2ccccn2)nc2ccccc12 | . | . | . | . | . | . | /
CN(C)C1(CN=Cc2cc(Cl)cc([N+](=O)[O-])c2O)CCCCC1 | 34.5 | . | . | . | . | 42.0 | 27.9
CCOc1ccc(Nc2nc(NCC3CCCO3)c3ccccc3n2)cc1 (stereo not drawn) | . | . | . | . | . | 67 | 55
C/C(CC(=O)Nc1ccc2ccccc2c1)=N\NC(=O)c1ccc(O)c(O)c1 | . | . | . | . | . | 54 | 55
O=[N+]([O-])c1ccccc1N=Nc1ccc(O)cc1O | / | . | / | / | / | / | /
Cc1cc(SCC(=O)N/N=C/c2ccc(O)c(O)c2O)c(C)cc1Br | . | . | . | . | . | 57 | 75
Cc1ccccc1-c1n[nH]c(=S)n1/N=C/C=C/c1ccco1 | . | . | . | . | . | 45 | .
Nc1c(C(=O)N/N=C/c2cccnc2)oc2nc(-c3ccco3)cc(-c3ccco3)c12 | / | . | / | / | / | . | /
O=C1CCCC(=NNC(=O)c2cc3ccccc3cc2O)C1 | . | . | . | . | . | . | /
O=C(/C=C/c1ccco1)NC(=S)Nc1ccc(N2CCCC2)cc1 | . | . | . | . | . | 47.0 | .
Cc1cc2nc3c(=O)n(CCc4ccccc4)c(=O)[nH]c3nc2cc1N | . | . | . | . | . | 55.9 | .
COc1ccc(CN(CCN(C)C)c2ccccn2)cc1 | . | . | . | . | . | . | /
SMILES | PAFAH2 inh | ATG4B inh | PAFAH1B2 inh | PAFAH1B3 inh | DAGLB inh | pPAFAH inh | pPAFAH FP conf
O=C1NC(=S)NC(=O)C1=Cc1ccccc1C(=O)O | . | . | . | . | . | / | /
Cc1ccccc1NC(=O)CSc1nnc(-c2ccco2)c(-c2ccco2)n1 | . | . | . | . | . | 45 | .
COc1cccc(-c2sc3ccccc3c2-c2ccc(OCCN(C)C)cc2)c1 | . | . | . | . | . | . | /
N#CCC(=O)Nc1ncn(Cc2ccccc2Cl)n1 | . | . | . | . | . | 35 | .
O=C1c2cccc3cccc(c23)C(=O)N1CCCN1CCN(c2ccc(F)cc2)CC1 | . | . | . | . | . | . | /
CN(CCNC(=O)c1ccc(CS(=O)(=O)c2c(Cl)cccc2Cl)o1)CCc1ccccc1 | . | . | . | . | . | . | /
CCOc1cc(CNc2ccc(O)cc2)ccc1OCc1ccc(Cl)cc1Cl | . | . | . | . | . | 36 | .

Assay outcomes: PubChem, several laboratories
